The values that follow come from PubChem BioAssay (EPA / NIEHS).

Structures are written as SMILES. Inconclusive results are not listed. The source made the active and inactive calls. Rule for the calls: active = hit-call score of the fitted dose curve at least 0.9, where 1 is the maximum; inconclusive = response in the unintended direction; inactive = score below 0.9.

The target in this test is Luciferin 4-monooxygenase (Photinus pyralis) (UniProt P08659). In words: CCTE_Simmons_QuantiLum_inhib_2: CCTE's Firefly Luciferase Inhibition Assay, Simmons Lab (AID 2283767).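 For AC50: potency for inhibitors that lower luciferase luminescence relative to DMSO.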 As to the method: CCTE_Simmons_QuantiLum_inhib_2 is a biochemical, single-readout assay that uses purified luciferase enzyme in a cell-free assay.Measurements were taken 0.5 hour after chemical dosing in a 384-well plate.CCTE_Simmons_QuantiLum_inhib_2 is the assay component measured from the CCTE_Simmons_QuantiLum_inhib_2 assay. It is designed to make measurements of enzyme activity, a form of enzyme reporter, as detected with bioluminescence signals by Luciferase-coupled Quantilum levels technology. This is a secondary assay to CCTE_Simmons_AUR_TPO to evaluate nonspecific enzyme inhibition.Data from the assay component CCTE_Simmons_QuantiLum_inhib_2 was analyzed at the endpoint, CCTE_Simmons_QuantiLum_inhib_2, in the positive analysis fitting direction relative to DMSO as the negative control and baseline of activity. Using a type of enzyme reporter, measures of enzyme activity for loss-of-signal activity can be used to understand inhibition of firefly luciferase. This is an assay endpoint to indicate nonspecific protein inhibition for comparison to aeid 1508 for thyroperoxidase inhibition. To generalize the intended target to other relatable targets, this assay endpoint is annotated to the oxidoreductase intended target family, where the subfamily is monooxygenase.
Sequence of Luciferin 4-monooxygenase (Photinus pyralis) (P08659 whole entry, looked up): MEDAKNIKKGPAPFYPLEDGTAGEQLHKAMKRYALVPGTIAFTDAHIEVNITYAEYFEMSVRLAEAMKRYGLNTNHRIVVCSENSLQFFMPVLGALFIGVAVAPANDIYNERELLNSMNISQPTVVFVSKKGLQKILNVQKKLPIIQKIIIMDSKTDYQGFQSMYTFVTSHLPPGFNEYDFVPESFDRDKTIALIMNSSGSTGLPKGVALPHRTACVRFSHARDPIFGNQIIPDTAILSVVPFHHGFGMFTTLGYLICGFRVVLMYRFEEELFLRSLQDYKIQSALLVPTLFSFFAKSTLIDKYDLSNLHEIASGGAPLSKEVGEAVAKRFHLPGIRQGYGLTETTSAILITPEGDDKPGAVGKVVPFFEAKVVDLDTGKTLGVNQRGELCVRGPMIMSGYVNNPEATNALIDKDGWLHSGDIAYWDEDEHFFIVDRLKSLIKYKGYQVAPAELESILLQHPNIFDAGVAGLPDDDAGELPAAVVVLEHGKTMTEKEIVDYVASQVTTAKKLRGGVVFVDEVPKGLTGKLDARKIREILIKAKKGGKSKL
Quanti-Lum recombinant luciferase (Promega; Madison, Wisconsin) was diluted to 76.9 ng/ml with 200mM potassium phosphate buffer supplemented with 1 mg/ml bovine serum albumin and 65ul (5ng recombinant luciferase) per well was dispensed into opaque, white 384-well plates (Greiner, BioExpress) using an automated liquid handler (BioTek MicroFlo) with a plastic 5 ul tubing cassette. Test compounds were administered using the HDRT as described earlier to achieve a 0.5% final DMSO concentration. Microplates were incubated at 37C in the dark for 30min to mimic the AUR-TPO assay conditions. Luciferase detection reagent (25 ul per well; 9.2 mM dithiothreitol, 75uM Coenzyme A, 147uM dATP, 150uM D-luciferin, 8.9 mM Tricine, 297uM (MgCO3)4.Mg(OH)2.5H20, 742uM MgSO4, 27.8uM EDTA, pH 7.8, final assay concentrations) was then added using a BMG Clariostar plate reader equipped with syringe injectors (BMG LabTech; GmbH). Plates were read using a kinetic luminescence protocol (top read) whereby each well was individually injected with luciferase detection reagent immediately prior to measurement. Three biological replicates of technical singles were run for every chemical concentration tested. A titrated range of LUCINH2 served as a positive control on each plate of the luciferase inhibition screening assay. Test chemicals were administered as a titrated series of 8 concentrations from 5 nM up to 87.5 uM [final] for 30 minutes prior to single endpoint detection. Dimethylsulfoxide [DMSO] was used as the vehicle control. Luciferase Inhibitor I [2-(5-(2-Methoxyphenyl)-1,2,4-oxadiazol-3-yl)pyridine] was used as the positive control and was administered as a titrated series of 8 concentrations from 1 nM up to 100 uM [final].
Consider `Cc1[nH]nc2c1N=C(c1ccccc1Cl)c1cc([N+](=O)[O-])ccc1N2`, for which the AC50 (commonly the concentration at which the activity in the assay is half-maximal) was 44.6 µM (active). Take `Cc1cc(C(C)(C)C)c(O)c(C(C)(C)C)c1`: the result was inactive.

Consider `Cc1cc(Cc2cc(C)cc(C(C)(C)C)c2O)c(O)c(C(C)(C)C)c1`, for which the call was inactive. `CCCCCCCCCCCCOC(=O)c1cc(O)c(O)c(O)c1`: the compound was called inactive. The same measure, in the same setting: then `CN(Cc1cnc2nc(N)nc(N)c2n1)c1ccc(C(=O)N[C@@H](CCC(=O)O)C(=O)O)cc1`, with “inactive”; and `CCCCCCCCCCCC`, with “inactive”.

As to `O=C1OC2(c3ccccc31)c1cc(I)c(O)c(I)c1Oc1c2cc(I)c(O)c1I`, the concentration at half-maximal activity (AC50) was 6.41 µM (active). As for `CCCCCCc1ccc(N)cc1`, the AC50 was 77.1 µM (active). `Cc1cc(C(=C2C=CC(=Nc3ccc(S(=O)(=O)O)cc3)C=C2)c2ccc(Nc3ccc(S(=O)(=O)O)cc3)cc2)cc(S(=O)(=O)O)c1N`: the AC50 is 42.8 µM (active). Consider `COc1cc([N+](=O)[O-])ccc1N`, for which the outcome was inactive. `CCc1cccc(CC)c1N(COC)C(=O)CS(=O)(=O)O`: the compound was called inactive. Still for that read-out and setting: then `C[C@]12CC[C@@H]3c4ccc(O)cc4CC[C@H]3[C@@H]1C[C@@H](O)[C@@H]2O`, with “inactive”.
